These results are taken from PubChem BioAssay (Tox21).

Records with an inconclusive call do not appear. A number with no mark means an inactive call. Activity calls are given as the source filed them. Calls come from the whole dose curve; as a rule, active = well fitted cell-killing curve with a large enough effect in the repeat runs; inconclusive = weak or mixed curves, or effect the other way; inactive = flat fitted curve, though single readings scatter.

A short description of assay [1]: cAMP Responsive Elements (CRE) small molecule antagonists, cell-based qHTS assay: qHTS cell viability counter screen (AID 2060913). Note: nearly all actives have a fitted effect of over 40% in size. Summed up: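 Cytotoxicity counter screen multiplexed with the CRE-bla antagonist read: HEK293T cells in DMEM with dialyzed FBS and 25 mM HEPES were treated 3 hrs under 0.25 uM final NKH477, then viability measured by CellTiter-Glo luminescence.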

Assay [2] can be described thus: cAMP Responsive Elements (CRE) small molecule agonists, cell-based qHTS assay: qHTS cell viability counter screen (AID 2060914). Note: nearly all actives have a fitted effect of over 50% in size. Summed up: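 Luminescence read-out (CellTiter-Glo, 30 min RT) of ATP-based viability in CRE-bla HEK 293T cells, run in the same wells as the β-lactamase reporter assay after 3 h compound treatment at 37 °C.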
% is set by controls: 0 for no effect and ±100 for the full control effect.

As for `CCCn1cc[n+](C)c1C`, the Potency entry in assay [1] and in assay [2] was “inactive” each time.

Consider `CCOc1ccc2[nH]cc(C(=O)NCc3ccccc3)c(=O)c2n1`, for which the Potency entry in assay [1] and in assay [2] was “inactive” in each case.

As to `Cc1c(I)c(=O)n(-c2ccccc2)n1C`, the Potency entry in assay [1] and in assay [2] was “inactive” each time.

`CCCC(CC)c1ccccc1` (centres undefined): the Potency entry in assay [1] and in assay [2] was “inactive” in each case.

Regarding `O=C(O)/C=C/C(=O)O`, the Potency result in assay [1] and in assay [2] was “inactive” each time.

In the case of `O=c1c(O)c(-c2ccc(O)cc2)oc2cc(O)cc(O)c12`, the Potency entry in assay [1] and in assay [2] was “inactive” throughout.

`Nc1nnnn1-c1ccccc1`: the Potency entry in assay [1] and in assay [2] was “inactive” throughout.

Take `NC(=O)NS(=O)(=O)c1ccc(N)cc1`: the Potency entry in assay [1] and in assay [2] was “inactive” in each case.

Consider `O=S(=O)(O)c1cc(S(=O)(=O)O)c2ccc3c(S(=O)(=O)O)cc(S(=O)(=O)O)c4ccc1c2c43`, for which the viability change, negative = cytotoxic in assay [1] was 3.35% [at 18.9 µM]. Further, the activity change, negative = cytotoxicity in assay [2] was -11.7% [at 18.9 µM].

In the case of `CCOC(=O)c1ccc(C)cc1`, the Potency entry in assay [1] and in assay [2] was “inactive” each time.

With `COC(=O)c1ccccc1`, the Potency entry in assay [1] and in assay [2] was “inactive” throughout.

`O=C(O)c1cccc(C(=O)O)c1`: the Potency entry in assay [1] and in assay [2] was “inactive” in each case.
